# According to PMC5540273 (PLoS ONE, 2017):
# Assays:
# Details in all cases: concentration: 1 μM, replicates: in singlicate; n = 1
# MEK5 = test system: T1, MEK5
# T1 construct: gene MAP2K5
# MEK6 = test system: T2, MEK6
# T2 construct: gene MAP2K6
# MELK = test system: MELK
# MERTK = test system: MERTK
# MET = test system: MET
# MINK = test system: T3, MINK
# T3 construct: gene MINK1
# MKK7 = test system: MKK7
# MKNK1 = test system: MKNK1
# MKNK2 = test system: MKNK2
# MLCK = test system: T4, MLCK
# T4 construct: gene MYLK3
# 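Also: KINOMEscan kinase panel screen.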
SMILES,%Inh (MEK5),%Inh (MEK6),%Inh (MELK),%Inh (MERTK),%Inh (MET),%Inh (MINK),%Inh (MKK7),%Inh (MKNK1),%Inh (MKNK2),%Inh (MLCK)
COc1cccc2c(-c3ccncc3)c(-c3ccc(F)cc3)nn12 [GW468513],33%,0%,0%,0%,84%,78%,0%,22%,0%,6%
Cc1cc(-c2ccnc(Nc3cccc(C#N)c3)n2)cc(C)c1O [GSK1440913],23%,35%,0%,42%,38%,52%,36%,2%,2%,77%
Nc1cccc(-c2ccc3c(N)n[nH]c3c2)c1 [GSK2193613],64%,0%,0%,0%,6%,73%,0%,2%,64%,95.4%
COC(=O)Nc1nc2cc(Oc3ccc(NC(=O)Nc4cccc(SC)c4)cc3)ccc2[nH]1.Cl [GW697999],55%,0%,0%,89%,21%,23%,0%,32%,65%,0%
Cl.Cl.NCC(NC(=O)c1cc(-c2cccnc2)c(-c2ccnc3[nH]ccc23)s1)c1ccccc1 (stereo not drawn) [GSK1323434],59%,0%,20%,13%,0%,80%,0%,0%,56%,51%
CN(C)CCOc1ccc(-c2cc(-c3ccc(Cl)c(O)c3)c(-c3ccncc3)[nH]2)cc1.Cl.Cl [SB-684387],21%,0%,15%,0%,43%,36%,0%,7%,4%,13%
COc1cccc(NC(=O)NCCNc2ccnc(Nc3ccc(F)cc3)n2)c1 [GSK1379879],40%,0%,0%,0%,0%,2%,30%,12%,7%,0%
COc1cccc(-c2nc(-c3ccccc3)[nH]c2-c2ccncc2)c1 [SB-610250],26%,100%,14%,9%,0%,10%,0%,22%,5%,0%
Cl.N#CCc1ccc(Nc2nccc(Nc3ccc(Oc4ccccc4)cc3)n2)cc1 [GW639905],99.9%,0%,0%,0%,0%,0%,0%,0%,33%,0%
CC(C)c1nc(-c2ccc(F)c(NS(=O)(=O)c3c(F)cccc3F)c2)c(-c2ccnc(Nc3ccc(N4CCOCC4)nc3)n2)s1 [GSK1804250],100%,22%,45%,54%,70%,26%,15%,21%,11%,0%
CN(C)c1ncnc2nc[nH]c12 [SKF-31736],51%,0%,0%,10%,0%,2%,20%,0%,0%,0%
Fc1cc(Cl)ccc1Nc1ccnc2cc(-c3ccc(CN4CCSCC4)o3)ccc12 [GW560106],99.8%,0%,0%,40%,28%,63%,0%,1%,45%,5%
COC(=O)Nc1nc2ccc(Oc3ccc(NC(=O)Nc4cc(C(F)(F)F)ccc4F)cc3)cc2[nH]1.Cl [GW654607],94.2%,7%,0%,98.5%,88%,15%,0%,73%,94.9%,0%
COc1cccc(C2=C(Nc3cccc(O)c3)C(=O)NC2=O)c1 [SB-390771],71%,2%,27%,18%,21%,18%,20%,11%,5%,0%
CCNC(=O)/C=C/c1n[nH]c2cc(Sc3ccccc3C(=O)NC)ccc12,45%,0%,7%,20%,13%,56%,0%,0%,1%,0%
CCNc1nccc(-c2c(-c3ccc(F)cc3)ncn2C2CCN(C)CC2)n1,19%,15%,11%,25%,0%,30%,0%,0%,0%,0%
Cc1ccc(Nc2ccnc(Nc3ccc(C)c(F)c3)n2)cc1O.Cl [GW582868],92.8%,0%,0%,38%,0%,0%,0%,0%,7%,24%

SMILES,%Inh (MEK5),%Inh (MEK6),%Inh (MELK),%Inh (MERTK),%Inh (MET),%Inh (MINK),%Inh (MKK7),%Inh (MKNK1),%Inh (MKNK2),%Inh (MLCK)
Cn1cc(-c2cnc(N)c3c(-c4ccc5c(c4)CCN5C(=O)Cc4ccccc4)csc23)cn1 [GSK2593074],99.8%,7%,0%,90%,79%,16%,0%,0%,0%,0%
CNc1nccc(-c2ccc3c(N)n[nH]c3c2)n1 [GSK2206003],49%,9%,61%,21%,0%,59%,0%,41%,97.9%,76%
COc1cc(Nc2ccnc3cc(-c4ccncc4)ccc23)cc(OC)c1OC.Cl [GW494610],99.8%,0%,18%,13%,13%,95.1%,23%,28%,14%,0%
COC(=O)Nc1nc2ccc(Oc3ccc(CC(=O)Nc4cc(C(F)(F)F)ccc4F)cc3)cc2[nH]1 [GW680903],31%,0%,0%,44%,0%,0%,8%,13%,3%,0%
O=C(Nc1c(F)cccc1F)c1cc(C(=O)c2ccccc2F)c[nH]1 [GSK1326180],20%,0%,0%,18%,0%,47%,0%,10%,0%,2%
CS(=O)(=O)c1cccc(CNc2nc(Nc3ccc4c(c3)CCC(=O)N4)ncc2C(F)(F)F)c1,48%,0%,26%,56%,83%,85%,0%,0%,58%,0%
CC(C)(C)c1ccc(C(=O)Nc2cn3cc(-n4ccnc4)ccc3n2)cc1,99%,0%,0%,0%,0%,18%,0%,8%,0%,19%
Cc1ccc(O)cc1Nc1ccnc2ccc(C(C)(C)C)cc12 [GW856805],86%,25%,8%,46%,0%,10%,40%,0%,30%,4%
Cc1ccc(NC(=O)c2ccc(Cl)c(Cl)c2)cc1-c1ccc(C(=O)Nc2ccncc2)cc1 [GSK1398460],27%,5%,0%,36%,0%,6%,0%,11%,0%,0%
Nc1ncnc2scc(-c3ccc(NC(=O)Cc4cc(F)ccc4F)cc3)c12.O=C(O)C(F)(F)F [SB-731254-M],99.7%,11%,4%,14%,0%,35%,0%,0%,47%,60%
COc1ccc(C)c(Nc2ccnc(Nc3ccc(-c4cnc[nH]4)cc3)n2)c1.Cl [GW784041],99.7%,0%,34%,7%,15%,44%,0%,8%,0%,0%
Nc1ncc(-c2cn[nH]c2)c2scc(-c3ccc4c(c3)CCN4C(=O)Cc3ccccc3)c12 [GSK2593067],99.9%,0%,32%,73%,77%,33%,34%,0%,11%,6%
c1ccc(Oc2ccc(Nc3ccnc4cc(-c5ccc(CN6CCCCC6)o5)ccc34)cc2)nc1 [GW567143],100%,0%,0%,50%,11%,25%,0%,7%,37%,0%
COc1ccc(C2=C(Nc3cccc(O)c3)C(=O)NC2=O)cc1 [SB-390766],17%,0%,99.4%,28%,0%,0%,73%,93.5%,17%,2%
NCCC(NC(=O)c1cc(Br)c(-c2ccnc3[nH]ccc23)s1)c1ccccc1.O=C(O)C(F)(F)F.O=C(O)C(F)(F)F (stereo not drawn) [GSK1307810],18%,8%,74%,25%,24%,55%,18%,32%,93.9%,85%
COc1cccc(CC(=O)N2CCc3cc(-c4cn(C)c5ncnc(N)c45)ccc32)c1 [GSK2608899],99.7%,0%,13%,75%,75%,19%,0%,9%,14%,10%
